Experimental data from PubChem BioAssay AID1159580 (chemical genetic matrix, 2015).
In all, about 5,500 compounds went through this assay and about 2,000 (36%) were called active. Inconclusive results (about 18%) are left out. No stated cut-off is given here; in the data, active means normalized growth mostly below about 0.91 (no sharp cut-off); inconclusive means no clear call, values can overlap the other calls; inactive means mostly above about 0.92. The list shows a part of the results.

Assay: chemical genetic growth profiling, strain panel (AID 1159580);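 further: tested at 20 µM; growth read once vehicle control cultures reached saturation at 30 °C; 1 = growth at the plate median or of vehicle wells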
Settings: growth OD

Measured: normalized growth

CCCCSP(=O)(SCCCC)SCCCC
inactive: S. cerevisiae deletion strains, locus YAL013W, strain DEP1, stronger effect = lower value 1.01 | S. cerevisiae deletion strains, locus YBR021W, strain FUR4, stronger effect = lower value 1 | S. cerevisiae deletion strains, locus YBR229C, strain ROT2, stronger effect = lower value 1.01 | S. cerevisiae deletion strains, locus YCL029C, strain bik1, stronger effect = lower value 1.01 | S. cerevisiae deletion strains, locus YDL035C, strain GPR1, stronger effect = lower value 1.01 | S. cerevisiae deletion strains, locus YDL074C, strain BRE1, stronger effect = lower value 1.04 | S. cerevisiae deletion strains, locus YDL101C, strain DUN1, stronger effect = lower value 1.02 | S. cerevisiae deletion strains, locus YDL134C, strain PPH21, stronger effect = lower value 1.01 | S. cerevisiae deletion strains, locus YDL185W, strain tfp1, stronger effect = lower value 1.01 | S. cerevisiae deletion strains, locus YDL192W, strain arf1, stronger effect = lower value 1.01 | S. cerevisiae deletion strains, locus YDR101C, strain arx1, stronger effect = lower value 1.01 | S. cerevisiae deletion strains, locus YDR150W, strain NUM1, stronger effect = lower value 1.01 | S. cerevisiae deletion strains, locus YDR162C, strain NBP2, stronger effect = lower value 1.02 | S. cerevisiae deletion strains, locus YDR318W, strain mcm21, stronger effect = lower value 1.01 | S. cerevisiae deletion strains, locus YDR388W, stronger effect = lower value 1.01 | S. cerevisiae deletion strains, locus YDR502C, strain sam2, stronger effect = lower value 1.01 | S. cerevisiae deletion strains, locus YEL061C, strain CIN8, stronger effect = lower value 1.01 | S. cerevisiae deletion strains, locus YER110C, stronger effect = lower value 1.01 | S. cerevisiae deletion strains, locus YER155C, strain BEM2, stronger effect = lower value 1.01 | S. cerevisiae deletion strains, locus YER167W, strain BCK2, stronger effect = lower value 1.02 | S. cerevisiae deletion strains, locus YGL078C, strain dbp3, stronger effect = lower value 1.01 | S. cerevisiae deletion strains, locus YGL086W, strain mad1, stronger effect = lower value 1 | S. cerevisiae deletion strains, locus YGL248W, strain PDE1, stronger effect = lower value 1.02 | S. cerevisiae deletion strains, locus YGR078C, strain PAC10, stronger effect = lower value 1.02 | S. cerevisiae deletion strains, locus YGR135W, strain pre9, stronger effect = lower value 1 | S. cerevisiae deletion strains, locus YGR229C, strain SMI1, stronger effect = lower value 1.04 | S. cerevisiae deletion strains, locus YGR252W, strain gcn5, stronger effect = lower value 0.984 | S. cerevisiae deletion strains, locus YHR030C, strain SLT2, stronger effect = lower value 1.02 | S. cerevisiae deletion strains, locus YHR079C, strain IRE1 (second series), stronger effect = lower value 1.01 | S. cerevisiae deletion strains, locus YHR094C, strain hxt1, stronger effect = lower value 1 | S. cerevisiae deletion strains, locus YHR129C, strain ARP1, stronger effect = lower value 1.02 | S. cerevisiae deletion strains, locus YHR200W, strain rpn10, stronger effect = lower value 1 | S. cerevisiae deletion strains, locus YIL066C, strain RNR3, stronger effect = lower value 1.02 | S. cerevisiae deletion strains, locus YIL073C, strain SPO22, stronger effect = lower value 1.06 | S. cerevisiae deletion strains, locus YIL125W, strain kgd1, stronger effect = lower value 1.01 | S. cerevisiae deletion strains, locus YIR030C, strain dcg1, stronger effect = lower value 0.996 | S. cerevisiae deletion strains, locus YJL095W, strain BCK1, stronger effect = lower value 1.05 | S. cerevisiae deletion strains, locus YJL134W, strain LCB3, stronger effect = lower value 1.02 | S. cerevisiae deletion strains, locus YJL168C, strain set2, stronger effect = lower value 1.01 | S. cerevisiae deletion strains, locus YJL187C, strain SWE1 (second series), stronger effect = lower value 1.01 | S. cerevisiae deletion strains, locus YJR043C, strain POL32, stronger effect = lower value 1.01 | S. cerevisiae deletion strains, locus YJR075W, strain HOC1, stronger effect = lower value 1.02 | S. cerevisiae deletion strains, locus YKL009W, strain mrt4, stronger effect = lower value 0.961 | S. cerevisiae deletion strains, locus YKL068W, stronger effect = lower value 1.01 | S. cerevisiae deletion strains, locus YKL085W, strain MDH1 (second series), stronger effect = lower value 1.01 | S. cerevisiae deletion strains, locus YKL085W, strain MDH1, stronger effect = lower value 1.01 | S. cerevisiae deletion strains, locus YKL190W, strain CNB1, stronger effect = lower value 1.02 | S. cerevisiae deletion strains, locus YKR001C, strain vps1, stronger effect = lower value 1.01 | S. cerevisiae deletion strains, locus YLR039C, strain RIC1, stronger effect = lower value 1.05 | S. cerevisiae deletion strains, locus YLR058C, strain SHM2, stronger effect = lower value 1.01 | S. cerevisiae deletion strains, locus YLR102C, strain apc9, stronger effect = lower value 0.995 | S. cerevisiae deletion strains, locus YLR262C, strain YPT6, stronger effect = lower value 1.04 | S. cerevisiae deletion strains, locus YLR268W, strain sec22, stronger effect = lower value 1.01 | S. cerevisiae deletion strains, locus YLR330W, strain CHS5, stronger effect = lower value 1.01 | S. cerevisiae deletion strains, locus YLR342W, strain FKS1 (second series), stronger effect = lower value 1.04 | S. cerevisiae deletion strains, locus YLR371W, strain rom2, stronger effect = lower value 0.999 | S. cerevisiae deletion strains, locus YLR418C, strain cdc73, stronger effect = lower value 1.02 | S. cerevisiae deletion strains, locus YML016C, strain PPZ1, stronger effect = lower value 1.02 | S. cerevisiae deletion strains, locus YML032C, strain rad52, stronger effect = lower value 1.01 | S. cerevisiae deletion strains, locus YML124C, strain tub3, stronger effect = lower value 1.01 | S. cerevisiae deletion strains, locus YMR078C, strain ctf18, stronger effect = lower value 1.01 | S. cerevisiae deletion strains, locus YMR223W, strain ubp8, stronger effect = lower value 1 | S. cerevisiae deletion strains, locus YMR263W, strain SAP30, stronger effect = lower value 1.02 | S. cerevisiae deletion strains, locus YMR307W, strain GAS1, stronger effect = lower value 1.2 | S. cerevisiae deletion strains, locus YNL067W, strain RPL9B, stronger effect = lower value 1.01 | S. cerevisiae deletion strains, locus YNL128W, strain TEP1, stronger effect = lower value 1.01 | S. cerevisiae deletion strains, locus YNL153C, strain GIM3, stronger effect = lower value 1.01 | S. cerevisiae deletion strains, locus YNL233W, strain BNI4, stronger effect = lower value 1.01 | S. cerevisiae deletion strains, locus YNL250W, strain rad50, stronger effect = lower value 1.01 | S. cerevisiae deletion strains, locus YNL271C, strain bni1, stronger effect = lower value 0.998 | S. cerevisiae deletion strains, locus YNL298W, strain CLA4, stronger effect = lower value 1.02 | S. cerevisiae deletion strains, locus YNL307C, strain MCK1, stronger effect = lower value 0.992 | S. cerevisiae deletion strains, locus YNL322C, strain KRE1, stronger effect = lower value 1.01 | S. cerevisiae deletion strains, locus YNR052C, strain pop2, stronger effect = lower value 1.01 | S. cerevisiae deletion strains, locus YOL006C, strain TOP1, stronger effect = lower value 1.07 | S. cerevisiae deletion strains, locus YOL012C, strain htz1 0.841 | S. cerevisiae deletion strains, locus YOL147C, strain pex11, stronger effect = lower value 1.01 | S. cerevisiae deletion strains, locus YOR061W, strain CKA2, stronger effect = lower value 1.01 | S. cerevisiae deletion strains, locus YOR069W, strain VPS5, stronger effect = lower value 1.02 | S. cerevisiae deletion strains, locus YOR136W, strain idh2, stronger effect = lower value 1 | S. cerevisiae deletion strains, locus YOR144C, strain elg1, stronger effect = lower value 1.02 | S. cerevisiae deletion strains, locus YOR184W, strain ser1, stronger effect = lower value 0.987 | S. cerevisiae deletion strains, locus YOR316C, strain cot1, stronger effect = lower value 1.01 | S. cerevisiae deletion strains, locus YPL055C, strain LGE1, stronger effect = lower value 1.03 | S. cerevisiae deletion strains, locus YPL241C, strain CIN2, stronger effect = lower value 1.02 | S. cerevisiae deletion strains, locus YPR119W, strain clb2, stronger effect = lower value 1.01 | S. cerevisiae deletion strains, locus YPR141C, strain kar3, stronger effect = lower value 1.02 | S. cerevisiae deletion strains, locus YPR163C, strain tif3, stronger effect = lower value 1.01 | S. cerevisiae deletion strains, locus YPR167C, strain met16, stronger effect = lower value 1 | S. cerevisiae deletion strains, strain wtn01, stronger effect = lower value 0.996 | S. cerevisiae strains, strain wild type, stronger effect = lower value 1.02
